Measured values published in PubChem BioAssay (Tox21).
Several values for one entry are separate records, joined by “and”; a condition that tells them apart may be missing. Identical values can stand only once. Records with an inconclusive call do not appear. The source holds several records for some structures; these can differ, active in one and inactive in another. Activity calls are given as the source filed them. Calls follow the shape of the dose curve; as a rule, active = well fitted inhibition curve with a large enough effect in the repeat runs; inconclusive = weak or mixed curves; inactive = no such curve, though single readings can be large or run the other way.

Molecular target: Cytochrome P450 1A2 (Homo sapiens) (UniProt P05177)
Assay: Cytochrome P450 Family 1 Subfamily A Member 2 (CYP1A2) small molecule antagonists: luciferase reporter qHTS assay (AID 1671199); also: nearly all actives have a fitted effect of over 50% in size
Details: P450-Glo CYP1A2 enzyme, luciferin luminescence, 1 h; series mostly up to 115 µM; activity change, negative = inhibition: at the top concentration
Source text: National Center for Advancing Translational Sciences [NCATS]
U.S. Environmental Protection Agency [EPA]
National Institutes of Environmental Health Sciences [NIEHS]
National Toxicology Program [NTP]
U.S. Food and Drug Administration [FDA]
Cytochrome P450 (CYP) enzymes are membrane-bound hemeproteins that play a key role in metabolism of drugs and xenobiotics. Evaluation of the effect of chemicals on CYP isozymes is useful to minimize the adverse drug reactions and toxicities in drug development process. Tox21 chemicals were tested for their effect on CYP enzyme activities by using P450-Glo (TM) screening systems (Promega Corporation, Madison, WI). These systems provide a luminescent method containing proluciferin substrates and are converted to luciferin products by CYP isozymes. The luciferin products formed are detected with a luciferin detection reagent, and the amount of light produced is proportional to CYP activity. P450-Glo (TM) CYP1A2 screening system (Catalog. No. V9770) was used to detect the compounds that interfere in CYP1A2 activity. The positive control compound used for CYP1A2 assay is furafylline (Sigma-Aldrich, St. Louis, MO).
Tox21 Assay Protocol Summary:
Two ul of enzyme-substrate mix was dispensed into medium binding white/solid 1536-well plates (Greiner Bio-One North America Inc., Monroe, NC) using a BioRaptr Flying Reagent Dispenser (FRD, Beckman Coulter, Brea, CA). Compounds dissolved in DMSO and positive control (furafyllline) were transferred to the assay plates at 23 nl using a Pintool station (Wako, San Diego, CA). The assay plates were incubated at room temperature for 10 min. Then 2 ul of NADPH regeneration solution was added to each well of the assay plates using an FRD and incubated at room temperature for 1 h. The reaction was stopped by adding 4 ul of detection reagent using an FRD and after 20 min incubation at room temperature the luminescence signal was measured using a ViewLux plate reader (Perkin Elmer, Shelton, CT). Data were expressed as relative luminescence units.
% is scaled to controls: 0 for no effect and ±100 for the full control effect; potency is read from the fitted curve at half-maximal effect.

Sequence of Cytochrome P450 1A2 (Homo sapiens) (P05177 whole entry, looked up): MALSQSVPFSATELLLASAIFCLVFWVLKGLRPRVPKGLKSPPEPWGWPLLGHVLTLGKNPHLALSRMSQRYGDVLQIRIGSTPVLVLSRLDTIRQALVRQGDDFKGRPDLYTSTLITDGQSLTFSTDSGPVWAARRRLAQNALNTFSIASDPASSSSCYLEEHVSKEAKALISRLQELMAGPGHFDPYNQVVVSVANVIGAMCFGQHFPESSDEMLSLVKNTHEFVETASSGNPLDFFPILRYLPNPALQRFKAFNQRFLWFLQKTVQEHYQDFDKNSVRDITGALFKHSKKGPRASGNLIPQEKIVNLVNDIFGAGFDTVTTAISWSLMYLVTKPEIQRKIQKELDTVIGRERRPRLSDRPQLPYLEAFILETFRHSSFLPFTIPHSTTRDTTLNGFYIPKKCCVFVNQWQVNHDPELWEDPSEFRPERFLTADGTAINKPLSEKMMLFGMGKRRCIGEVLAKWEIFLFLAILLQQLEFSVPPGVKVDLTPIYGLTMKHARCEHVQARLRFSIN

Row | SMILES | Potency | activity change, negative = inhibition
1 | CN=C=S | 40.3 µM (active) | 
2 | CCCCCCCCCCCC#N |  | -21.4% (inactive)
3 | C[C@]12CC[C@H]3[C@@H](CC[C@@]45O[C@@H]4C(O)=C(C#N)C[C@]35C)[C@@H]1CC[C@@H]2O |  | 14.1% [at 53 µM] (inactive)
4 | C=CCO |  | -15.6% (inactive)
5 | CC(C)C#N |  | -5.35% (inactive)
6 | CCN(CC)c1ccccc1 | inactive | 
7 | CC(NC(C)(C)C)C(=O)c1cccc(Cl)c1 (stereo not given) | inactive | 
8 | Nc1c(Cl)c(Cl)nc(C(=O)O)c1Cl | 39.5 µM (active) and inactive | 
9 | O=S(=O)(c1ccc(O)cc1)c1ccc(O)cc1 |  | -26.4% (inactive)
10 | BrCCBr | 30.9 µM (active) and inactive | 
11 | OC(O)C(Cl)(Cl)Cl | inactive | 
12 | CCNc1nc(NC(C)C)nc(SC)n1 | 8.02 µM (active) and 11.2 µM (active) | 
13 | CC(=O)C=C(C)C | inactive | 
14 | CCCCOC(=O)c1ccccc1C(=O)OCCCC | 5.03 µM (active) and 8.94 µM (active) | 
15 | CCCCN(CC)C(=O)SCCC | inactive | 
16 | Clc1cccc(Cl)c1Cl | inactive | 
17 | COC(=O)NS(=O)(=O)c1ccc(N)cc1 |  | -18.7% (inactive)
18 | O=C(NC(=O)c1c(F)cccc1F)Nc1cc(Cl)c(OC(F)(F)C(F)C(F)(F)F)cc1Cl (stereo not given) |  | -15.7% [at 53 µM] (inactive)
19 | [N-]=[N+]=[N-] | 43.3 µM (active) and inactive | 
20 | Cc1cc(Cl)ccc1O | 30.8 µM (active) and 31.7 µM (active) | 

Row | SMILES | Potency | activity change, negative = inhibition
21 | CN(C)CCO | inactive | 
22 | c1ccc(-c2ccccc2)cc1 | inactive | 
23 | CC(Br)C(=O)O (stereo not given) |  | -20.3% (inactive)
24 | CCCN(CCC)N=O | inactive | 
25 | COC(=O)c1ccccc1N | 34.4 µM (active) and 39.9 µM (active) | 
26 | CCCN(CCC)c1c([N+](=O)[O-])cc(C(F)(F)F)cc1[N+](=O)[O-] | 20 µM (active) | 
27 | O=[N+]([O-])c1ccccc1 |  | -26.6% (inactive)
28 | ClCc1cccnc1 | 62.2 µM (active) and inactive | 
29 | O=[N+]([O-])c1ccc([As](=O)(O)O)cc1 | inactive | 
30 | NCCc1ccc(O)cc1 | 39.6 µM (active) and inactive | 
31 | CCOP(=S)(OCC)Oc1cnc2ccccc2n1 | inactive and 2.24 µM (active) | 
32 | CC(C)OC(=O)Nc1ccccc1 | 28.3 µM (active) and 39.9 µM (active) | 
33 | CCc1cccc(C)c1N(C(=O)CCl)C(C)COC (stereo not given) | 66.9 µM (active) and inactive | 
34 | CC(C)=C[C@@H]1[C@@H](C(=O)OCc2coc(Cc3ccccc3)c2)C1(C)C | 27.5 µM (active) | 
35 | CCCCN(CCCC)SN(C)C(=O)Oc1cccc2c1OC(C)(C)C2 | 36.2 µM (active) and 39.9 µM (active) | 
36 | O=C1CCCN1 |  | -28.5% (inactive)
37 | CC(C)(Cl)Cl | inactive and 44.8 µM (active) | 
38 | CC(C)(C)OOC(C)(C)C |  | -30.4% [at 53 µM] (inactive)
39 | ClCCBr |  | -18.6% (inactive)
40 | C=C(C)CCl |  | -9.56% [at 10.5 µM] (inactive)
